Results reported in PubChem BioAssay AID2315 (National Center for Advancing Translational Sciences (NCATS), 2010).
In all, about 290,000 compounds went through this assay and about 27,000 (9.3%) were called active. For the sample, actives were picked, then their nearest neighbours and some compounds at random. Values without a mark were called inactive. No stated cut-off is given here; in the data, active means inhibition mostly above about 28% (no sharp cut-off); inactive means mostly below about 43%. Where a SMILES comes first, the peptide text is derived from it. The star is where a group is joined. OPac = O=C(CO*)c1ccccc1; Bz = O=C(c1ccccc1)*

Experiment: A qHTS for Small Molecule Inhibitors of Shiga Toxin; further: 0% is about no effect
Conditions: Vero cells, Shiga toxin protein synthesis inhibition reporter; at 38.7 µM, hits give high values

SMILES	inhibition
CCC(C)c1ccc(NC(=S)NCc2ccccn2)cc1 (stereo not drawn)	56.9% (active)
COCCOC1CCN(C(=O)c2ccc(OC)c(OC3CCN(C(C)C)CC3)c2)CC1	3.86%
Cc1ccc(-c2cn3cc([N+](=O)[O-])ccc3n2)cc1	190% (active)
COc1ccc(OCc2nnc3n2N=C(c2ccccc2)C(CC(=O)O)S3)cc1 (stereo not drawn)	-9.4%
COc1ccc(OC)c(S(=O)(=O)N(C)CC(=O)N2CCN(c3ccccc3)CC2)c1	-6.69%
COc1ccc(Oc2coc3cc(OC(=O)c4cncc(Br)c4)ccc3c2=O)cc1	31.4%
COc1ccc(NS(=O)(=O)c2cc3c(cc2C)N(C(C)=O)CCO3)cc1	0.181%
Cc1ccc(OCCCC(=O)N2CCOCC2)c(C)c1	88.9% (active)
CCCCCCSc1nsc(N)n1	59.2% (active)
Cc1nnc(OCC(=O)NCCC2=CCCCC2)c2ccccc12	-1.67%
O=S(=O)(NC1CCCCC1N1CCC(O)CC1)c1ccc(Cl)cc1 (stereo not drawn)	-13.2%
CC(=O)Nc1ccc(-c2csc(NC=C3C(=O)OC(C)(C)OC3=O)n2)cc1	54%
CCCCc1cc(=O)oc2c(C)c(OCC(=O)N3CCC(C(N)=O)CC3)ccc12	6.85%
Cc1ccc2c(c1)C(c1ccccc1)N(C(=O)c1ccc(F)cc1)CC(=O)N2 (stereo not drawn)	-4.25%
CC1CCN(c2oc(-c3ccccc3F)nc2C#N)CC1	69.1% (active)
COc1ccc2c(C(=O)c3ccc(C)cc3)n(CCC(N)=O)[n+]([O-])c2c1	7.71%
CSc1nsc(SCC(=O)Nc2cc(C(=O)O)ccc2C)n1	-7.57%
Cn1ccc(NC(=O)Nc2ccc(Cl)cc2)n1	93% (active)
CCOCCOC(=O)C(C)Oc1ccc(Oc2ncc(C(F)(F)F)cc2Cl)cc1 (stereo not drawn)	-6.29%
O=C(NCCN1CCOCC1)c1ccc(/C=C2\Sc3ccccc3N(Cc3ccc(F)cc3)C2=O)cc1	-4.17%
COc1cc(Cl)ccc1OCc1cc(C(=O)N(C)CCc2c(C)n[nH]c2C)no1	18.3%
Cc1ccc2c(c1)N(C(=O)CCC(=O)N1CCc3ccccc3C1)CCO2	2.26%
O=C(CNC(=O)c1ccccc1)NCC(=O)OCC(=O)c1ccccc1 (Bz-Gly-Gly-OPac)	-5.66%
CCCNC(=O)N1CCC(c2ccc3c(c2)OCO3)CC1	-2.98%
CN(CC(=O)Nc1ccc(F)cc1)C(=O)c1ccc(-c2ccc(Cl)cc2)o1	5.28%

SMILES	inhibition
CCN(C(=O)Cc1c(C(=O)O)n(CC)c2ccccc12)c1ccccc1C	1.61%
C=Cn1cc[n+](CC(=O)c2ccc(OC)c(OC)c2)c1	-7.58%
CC(=O)N1c2ccc(S(=O)(=O)N3CCCC(C(=O)NCc4ccc(Cl)cc4)C3)cc2CC1C (stereo not drawn)	8.69%
COc1cccc(C(C(=O)NC2CCCC2)N(C(=O)c2ccco2)c2cccc(C(C)=O)c2)c1OC (stereo not drawn)	-12.2%
O=C(NCc1ccco1)C(c1ccncc1)N(C(=O)Cn1nnc2ccccc21)c1ccccc1 (stereo not drawn)	-3.36%
CC1CCN(C(=O)/C(=C\c2ccccc2F)NC(=O)c2ccccc2)CC1	-2.65%
CCc1ccc(S(=O)(=O)N/N=C\c2ccc([N+](=O)[O-])o2)cc1	9.6%
O=C(Nc1ccc(Cl)cn1)c1ccc2c(c1)OCCO2	32.4%
O=C(NCC(=O)N(c1ccccc1)C(C(=O)NCC1CCCO1)c1ccccc1)c1cccs1 (stereo not drawn)	-3.3%
Cc1[nH]c2c(C(=O)N3CCCC(CCC(=O)NCc4ccccc4F)C3)cccc2c1C (stereo not drawn)	16.4%
COCCCNC(=S)N1CCN(c2nc(-c3cccc(OC)c3)cs2)CC1	21.1%
COc1cccc(/C=C/c2ccc3ccccc3n2)c1OC(C)=O	42.7% (active)
COc1ccccc1N1CCN(c2ccc([N+](=O)[O-])nc2)CC1	34.5%
Cc1nn(CC(=O)N/N=C/c2ccc(F)cc2)c(C)c1[N+](=O)[O-]	-12.8%
Cc1ccc(C(=O)Cc2nnc(C)s2)cc1	58.4% (active)
COc1ccc(-c2nc(CS(=O)CC(=O)NCc3ccccc3)c(C)o2)cc1OC (stereo not drawn)	-3.29%
COc1ccc(CNC(=O)C2CCN(S(=O)(=O)c3ccc(SC)cc3)CC2)cc1	-9.94%
CC1CCN(C(=S)NC(=O)c2ccccc2Br)CC1	14.3%
CN(C)CCCNC(=O)c1cc(C(=O)Cc2ccc(Cl)cc2)c[nH]1	-5.52%
O=C(N/N=C/c1cccnc1)c1cc2ccccc2cc1O	87.2% (active)
O=C(c1cccc(N2CCCC2=O)c1)N1CCOCC1	20.2%
CCCCOc1ccc(-c2ncc(C(=O)OCC)c(N)n2)cc1	21.7%
c1cncc(-c2nnc3n2C2(CCCCC2)Cc2ccccc2-3)c1	-14.6%
Cc1noc(NS(=O)(=O)c2ccc(NC(=O)c3oc4ccc(F)cc4c3C)cc2)c1C	-2.45%
CCCCCCOC(=O)NCC(O)c1ccccc1 (stereo not drawn)	85.6% (active)

SMILES	inhibition
CCOC(=O)C(Cc1ccc(N)cc1)N1C(=O)c2ccccc2C1=O (stereo not drawn)	7.65%
CCCCCN1CC(O)=C(c2nc(-c3ccc(Cl)cc3)cs2)C1=N	23.2%
C=CCc1ccccc1OCC(=O)N/N=C/c1ccccc1OCC	13.2%
Cc1cc(C)cc(NC(=O)C2CCCN2S(=O)(=O)c2cccc3cccnc23)c1 (stereo not drawn)	-0.303%
Cc1cc(F)ccc1NC(=S)NCCc1ccccc1	6.98%
O=C(CCN1C(=O)[C@H]2CC=CC[C@H]2C1=O)NCc1nc(-c2ccccc2)no1	24.8%
O=C(N/N=C/c1cccc([N+](=O)[O-])c1)c1ccncc1	22.3%
C=CCn1c(SCC(N)=O)nnc1-c1cc2c(s1)CCC(CC)C2 (stereo not drawn)	76.9% (active)
Cc1ccc(S(=O)(=O)NC2CCCCCC2)cc1C(N)=O	-3.95%
COCCNC(=O)c1ccccc1NS(=O)(=O)c1ccc(C)c([N+](=O)[O-])c1	-5.37%
O=c1c2cc(Br)ccc2nc(-c2cccc(Cl)c2)n1O	0.78%
CN(C)C(=O)c1ccc(NC(=O)c2ccccc2-c2ccccc2)cc1	-11.5%
CC(=O)c1ccc(S(=O)(=O)NCc2nnnn2-c2ccccc2)cc1	-2.55%
Cc1noc(C)c1C(=O)NCCc1ccc(S(N)(=O)=O)cc1	10.5%
Cc1cc(NC(=O)Nc2ccccc2)n(-c2ccccc2)n1	34.6%
CCc1ccc2nc3sc(C(=O)Nc4nnc(CC)s4)c(N)c3cc2c1	48.9% (active)
Cc1c(N=Nc2ccc(N(C)C)cc2)c(=O)n(-c2ccccc2)n1C	55.4% (active)
COc1c(C(C)C)oc2cc3oc(=O)ccc3cc12	34%
CCc1nccn1CCC(=O)N1CCCC(N2CCN(c3ccccc3F)CC2)C1 (stereo not drawn)	-3.27%
CCCCNC(=O)CSc1nnc(-c2ccco2)n1C	-13.5%
CC(=O)Nc1ccc(NS(=O)(=O)c2ccc3c(c2)NC(=O)CC(=O)N3)cc1	-11.9%
COCCNC(=O)CSc1nc2sccc2c(=O)n1-c1ccccc1	-4.95%
COc1ccccc1OCCOc1ccc(/C=C2\C(=N)N3N=C(C)SC3=NC2=O)cc1	2.39%
Clc1ccc(N/N=C/c2cccs2)nn1	122% (active)
CCCN(CCC)C(=S)Nc1cc(C(=O)OC)ccc1C(=O)OC	-14.3%

SMILES	inhibition
CCC(C(=O)Nc1ccc2c(c1)OCCO2)c1ccccc1 (stereo not drawn)	34.4%
O=C(CN1C(=O)c2cccnc2Oc2ccc(Cl)cc21)NCCc1ccccc1	3.75%
COc1ccc(Cl)cc1NC(=O)CN(C)C(=O)CCCc1c[nH]c2ccccc12	-2.46%
COc1cc(OC)cc(-c2nnc(N(C)C(=O)c3ccncc3)s2)c1	-6.02%
CCn1c(SCC(=O)c2ccc(Cl)s2)nnc1-c1cccs1	73.6% (active)
CCc1ccc(NC(=O)CC2C(=O)NCCN2C(=S)Nc2ccccc2)cc1 (stereo not drawn)	1.19%
CCCCNC(=O)C1CCC(=O)N1CCc1ccccc1 (stereo not drawn)	2.74%
CC(=O)Nc1ccccc1NC(=O)c1cc(C)cc(C)c1	-6.09%
CNC(=O)CN1C(=O)NC(c2ccccc2)(c2ccccc2)C1=O	-7.36%
COc1ccc(/C(N)=N/OC(=O)Oc2ccccc2)cc1	-9.52%
COc1ccc(OC)c(CCNC(=O)CCn2ccc3cc(S(=O)(=O)N4CCCC4)ccc32)c1	1.48%
COc1ccc(N2CCN(C(=O)c3ccc(N4CCCCS4(=O)=O)cc3)CC2)cc1	3.75%
O=C(O)c1ccccc1C(=O)Nc1nc(-c2ccccc2)cs1	-11.1%
O=C(c1cc(COc2c(F)cccc2F)on1)N1CCSCC1	100% (active)
Cc1ccc(S(=O)(=O)N[C@@H](Cc2ccccc2)C(=O)N2CCC(C(=O)N[C@H](C(=O)O)C(C)O)CC2)cc1 (stereo partly drawn)	-8.35%
O=C(CCc1nnc2ccc(NCCCN3CCCC3=O)nn12)NCc1ccccc1Cl	20.3%
COc1ccc2nc(NC(=O)NC3CCCCC3)sc2c1	96.4% (active)
Cc1ccnc(NC(=O)CCCOc2ccccc2)c1	31.5%
CC(=O)c1ccc(S(=O)(=O)N(C)CCCC(=O)N(C)Cc2ccccc2F)cc1	-5.36%
COc1ccccc1N1N=C(c2cccs2)CC1c1ccccc1 (stereo not drawn)	36.3% (active)
COc1cc(-c2cc(C(=O)OCC(=O)Nc3ccc4c(c3)OCO4)c3ccccc3n2)cc(OC)c1OC	3.34%
CCOC(CNC(=O)C(=O)NCC(c1ccco1)N1CCN(c2ccc(OC)cc2)CC1)OCC (stereo not drawn)	14.3%
CCn1cc(CCC(=O)NCc2ccc(F)cc2)c2ccccc21	-4.61%
